This is a sample that favours compounds with a hit; in the whole collection about 14% have one here.
Shiga toxin inh – Shiga toxin inhibition | Vero cells, Shiga toxin protein synthesis inhibition reporter | inhibition, % at 38.7 µM | hit rate 9.2% among 290,000 | AID 2315; in the data active means inhibition mostly above about 28%, no sharp cut-off; inactive means mostly below about 43%; further: 0% is about no effect
LmPK inhibitor – blocks Leishmania mexicana pyruvate kinase activity | Q27686 | purified LmPK, Kinase-Glo ATP luminescence, 1 h | Potency, µM (top dose mostly 57.5 µM), without a hit: at the top dose activity change, negative = inhibition, actives largely listed as inhibitors | hit rate 0.37% among 290,000 | AID 1721; further: potency means the concentration at half of the fitted maximal effect; on the % scale 0 is the no-effect control and ±100 the full control effect
Target sequence (Q27686 whole entry, looked up): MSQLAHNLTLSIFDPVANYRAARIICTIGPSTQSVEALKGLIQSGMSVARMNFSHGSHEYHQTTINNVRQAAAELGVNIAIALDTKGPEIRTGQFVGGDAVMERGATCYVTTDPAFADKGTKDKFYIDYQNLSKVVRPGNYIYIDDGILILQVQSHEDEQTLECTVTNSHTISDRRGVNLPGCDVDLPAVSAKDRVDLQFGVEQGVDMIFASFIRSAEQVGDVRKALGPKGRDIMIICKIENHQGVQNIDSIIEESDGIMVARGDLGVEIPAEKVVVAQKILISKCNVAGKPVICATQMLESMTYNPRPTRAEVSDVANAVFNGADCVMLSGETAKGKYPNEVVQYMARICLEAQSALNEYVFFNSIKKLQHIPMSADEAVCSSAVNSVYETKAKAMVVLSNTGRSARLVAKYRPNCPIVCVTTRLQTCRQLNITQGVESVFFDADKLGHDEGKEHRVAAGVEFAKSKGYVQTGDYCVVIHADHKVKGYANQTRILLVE
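Purified LmPK (0.1 nM) converted ADP (0.1 mM) to ATP with PEP (0.5 mM) in imidazole buffer pH 7.2 with KCl and MgCl2, 1 h at room temperature. ATP was read by Kinase-Glo luminescence; data normalized to uninhibited and no-enzyme controls.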
FBPA Giardia inh – inhibitors of Giardia lamblia fructose-1,6-bisphosphate aldolase; A8B2U2; purified Giardia FBPA; Potency, µM (doses to about 59.6 µM), without a hit: at the highest dose activity, negative = inhibition, usual class: inhibitors; hit rate 0.71% among 290,000; AID 2451; further: potency means the concentration at half of the fitted maximal effect; on the % scale 0 is the no-effect control and ±100 the full control effect; nearly all actives have a fitted effect of over 55% in size
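40 nM FBPA preincubated 10 min at RT with compound (up to 57.5 uM final), then substrate plus GAPDH/TPI/NAD/arsenate coupling and diaphorase/resazurin added. Fluorescence read after 20 min at RT, 525/598 nm.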
NS1 inh – inhibitors of influenza NS1 protein function. Potency, µM (doses to about 46.1 µM), for inactives: top-dose activity, positive = more growth. hit rate 0.4% among 270,000; calls by dose curve; further: potency means the concentration at half of the fitted maximal effect; actives are rising curves; nearly all actives have a fitted effect of over 50% in size
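Recovery from NS1-induced slow growth read by OD600 in budding yeast switched to galactose assay medium (pH 6.0, -URA) at 1:100 dilution. Compound 23 nl per well; the matching strain lacking NS1 serves as control.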
Cycloheximide cs – counter-screen hit for Shiga toxin inhibitors, cycloheximide; cell reporter, cycloheximide protein synthesis inhibition counterscreen; max response, %; hit rate 12% among 300,000; in the data active means max response mostly above about 13%, no sharp cut-off; inactive means mostly below about 14%; further: read at 38.3 µM for the half of the compounds with a filed dose; 0% is about no effect
Active calls of the source: *; i = inactive; u = inconclusive; x = no result given; [ ] = remark or other dose. Unless noted, the call rests on the fitted dose curve; in most records, active means well fitted curve in the direction sought with a large enough effect; inconclusive means small, poorly fitted or top-dose-only effect, or another doubt; inactive means no such curve, though single readings can be large; an effect the other way counts as inactive or inconclusive.

SMILES | Shiga toxin inh | LmPK inhibitor | FBPA Giardia inh | NS1 inh | Cycloheximide cs
COc1ccccc1-c1noc(-c2ccccc2)n1 | 89* | u | 17% | -48% | 49*
CN(C)c1ncc2nc(-c3cccs3)c(=O)n(C[C@H]3CCCO3)c2n1 | x | x | 1% | x | x
CC(=O)c1ccc(N2CCN(C(=O)c3nn(C)c4c3CS(=O)(=O)c3ccccc3-4)CC2)cc1 | -9 | -2% | 4% | 0% | -6
Cc1c(NC(=O)C(C)OC(=O)CC2Sc3ccccc3NC2=O)c(=O)n(-c2ccccc2)n1C (stereo unspecified) | 25 | -5% | 2% | -8% | 13*
O=C(CCN1C(=O)c2ccccc2S1(=O)=O)Nc1ccc2c(c1)OCCO2 | 37 | -7% | -11% | -7% | 34*
CN(C)c1ccc(CNc2ccc3c(c2)ncn3C)cc1 | 18 | 0% | -17% | 0% | 20*
Nn1c(Nc2ccccc2)nc2ccccc2c1=O | 43 | 10% | 4% | -19% | 1
COc1ccc(OCC2CN3C(CCC(C)C3c3ccc(Br)cc3)C(=O)O2)cc1 (stereo unspecified) | x | x | 0%[12.9 µM] | x | x
CC(C)c1nnc(NC(=O)CCC(=O)NCCc2ccccc2)s1 | 11 | 4% | 1% | 0% | 1
CCOc1ccc(C2Sc3ccccc3NC3=C2C(=O)OC3)cc1 (stereo unspecified) | 27 | 6% | 3% | -4% | 23*
COc1ccccc1NC(=O)c1sc2nc3n(c(=O)c2c1C)CCC3 | -7 | 0% | 10% | 1% | -2
CCS(=O)(=O)c1ccc(-c2cccc(NC(=O)COc3ccc(Cl)cc3)c2)nn1 | -7 | -1% | -8% | -11% | -3
CNc1nc(-c2ccc(N(C)C)cc2)nc2ccccc12 | x | x | -10% | x | x
O=C(Cc1ccccc1F)Nc1cccc2cccnc12 | 29* | -4% | -1% | -7% | 24*
O=C(Nc1ccccc1)Nc1ccc(-n2ccc(C(F)(F)F)n2)cc1 | 75* | -5% | 2% | 0% | 39*
Clc1ccc(N2COC3c4cccc5cccc(c45)C32)cc1 (stereo unspecified) | 49* | 7% | -4% | 6% | 13
CO[C@@H]1COC(=O)[C@@H](C)NC(=O)C/C=C\[C@@H](C)[C@H](NS(=O)(=O)c2ccc(C)cc2)COC(=O)[C@H](C)NC(=O)C/C=C\[C@H]1C | x | x | -2%[12.9 µM] | x | x
Cc1cccc(OCC(=O)Nc2cc(C)c(C)cc2O)c1 | 30 | -2% | 13% | -39% | 10
Cc1cc(NC(=O)c2ccc3c(c2)OCCO3)no1 | 2 | u | 7% | 0% | 15
CC(=O)c1sc2nc(-c3ccco3)ccc2c1N | 76* | 5% | u | -3% | 32*
O=C(/C=C/NNC(=O)c1ccc(Br)cc1)c1ccccc1 | 84* | 11% | -18% | -22% | 32*
O=C(CSc1nnc(-c2ccccc2O)o1)N1CCCCC1 | 42* | -5% | -22% | 4% | 28*
CS(=O)(=O)Nc1ccc([N+](=O)[O-])cc1OC1CCCCC1 | x | x | 12% | x | x
[O-][N+]1=c2ccc(Nc3ccccc3)cc2=NC12CCCCC2 | 89* | -27% | u | -123% | 51*
CC(C)C[C@H](NC(=O)CN(C)C(=O)[C@H](Cc1ccccc1)NC(=O)[C@H](Cc1ccccc1)NC(=O)[C@H](CCC(N)=O)NC(=O)[C@H](CCC(N)=O)NC(=O)[C@@H]1CCCN1C(=O)[C@H](CCCCN)NC(=O)[C@@H]1CCCN1C(=O)[C@@H](N)CCCN=C(N)N)C(=O)N[C@@H](CCS(C)(=O)=O)C(N)=O | 19 | x | 3% | x | 5
SMILES | Shiga toxin inh | LmPK inhibitor | FBPA Giardia inh | NS1 inh | Cycloheximide cs
Cc1ccc(S(=O)(=O)N[C@H]2COC(=O)[C@@H](C)COC(=O)[C@H](C)NC(=O)C/C=C\[C@H]2C)cc1 | x | x | 2%[12.9 µM] | x | x
Cc1ccsc1/C=N/NC(=O)c1ccc2c(c1)OCCO2 | 23 | 22µM* | -6% | -38% | 23*
O=C(Nc1sc2c(c1C(=O)O)CCCC2)C(=O)N1CCOCC1 | 33* | 1% | x | 9% | 20*
CN(C)c1cccc2c(S(=O)(=O)N3CCCC3)cccc12 | 27 | 1% | -7% | -31% | 34*
O=C(COC(=O)CC1CCCC1)Nc1cc2c(cc1Cl)C(=O)c1ccccc1C2=O | 41 | -1% | -2% | -69% | 32*
CO/N=C(\C)CCN1CCc2nc(-c3ccccc3)c(-c3ccccc3)cc2C1 | x | x | 0%[12.9 µM] | x | x
COc1ccc(CC(=O)Nc2ccc(S(=O)(=O)Nc3nccs3)cc2)cc1 | -9 | 3% | -10% | 15% | -4
O=C(O)c1ccc2c(c1)C(=O)N(NC(=O)c1ccccc1)C2=O | 61* | 0% | 15% | 6% | 31*
Cc1cc(C)n2c(Br)c(CSc3nc4ccccc4o3)nc2n1 | 40 | 4% | -25% | -25% | 41*
O=C(NCc1ccccc1)Nc1cccn(Cc2ccccc2Cl)c1=O | 50* | -2% | u | -7% | 3
Cc1ccc(S(=O)(=O)NCC(=O)N2CCOCCOCCOCC2)cc1 | -10 | -5% | 14% | -9% | -4
CCCCN(CC)C(=S)Nc1ccc2nc(N3CCN(C)CC3)cc(C)c2c1 | 28 | 9% | -13% | -8% | 28*
CC1CCN(C(=O)Cn2ncc3c4ccccc4n(C)c3c2=O)CC1 | 21 | 3% | -1% | 4% | 1
NC(=O)C1CCN(C(=O)COc2ccc3ccc(=O)oc3c2)CC1 | -4 | -10% | -4% | 5% | -1
COc1cccc(-c2nnn(CC(=O)O)n2)c1 | -6 | -2% | 6% | -2% | 2
O=C(Nc1ccc(SC(F)F)cc1)c1ccc2nccnc2c1 | 41* | 8% | u | -18% | 46*
Cc1c(NC(=O)C(C)OC(=O)COc2ccccc2)c(=O)n(-c2ccccc2)n1C (stereo unspecified) | -2 | -10% | 0% | x | 6
C/C(=N\NC(=O)c1ccccc1O)C1CC1 | 66* | 0% | 6% | -15% | 19
Nn1c(SCc2ccccc2)nnc1-c1ccccn1 | 38* | 1% | 2% | -8% | 30*
COc1ccccc1CN1CCC(CNS(=O)(=O)c2cc(-c3cc(C)no3)ccc2OC)CC1 | -5 | -1% | 7% | 6% | 2
NCCCCC(N)C(=O)NC(Cc1ccc(O)cc1)C(=O)NC(CCCCN)C(=O)O (stereo unspecified) | x | x | -3% | x | x
O=C(O)c1ccc(N/N=C/c2ccc(F)c(F)c2)cc1 | 35 | -17% | 6% | -31% | 15*
CCc1nnc(NC(=O)CSc2ncc(-c3ccccc3)n2C)s1 | 102* | 3% | 7% | x | 54*
COCCNC(=S)N/N=C(\C)c1ccc(O)cc1 | -3 | -4% | -27% | -5% | 2
Cc1ccccc1CSCc1nc2ccccc2[nH]1 | 39* | -1% | -9% | -2% | 32*
C=C(C)C(O)/C=C/c1ccc(OC)cc1 (stereo unspecified) | x | x | -4%[12.9 µM] | x | x
O=c1c2[nH]c3cccc(Cl)c3c2ncn1CC1CCCO1 (stereo unspecified) | 49* | -2% | -4% | -1% | 23*
NNCc1cccc(O)c1 | 102* | -10% | -3% | -15% | 35*
Cc1ccccc1NC(=O)COc1ccccc1C | 27 | -2% | 5% | -18% | 16*
Fc1cccc(F)c1/C=N/N1CCOCC1 | 17 | -2%[11.5 µM] | 5% | x | 19
